The sample as a whole holds a higher share of hits than the screen did.
Pf Dd2 inh: Plasmodium falciparum Dd2 growth inhibition | P. falciparum Dd2 growth, SYBR Green, 72 h | Potency, µM (series often up to 28.9 µM), for the others: at the top dose activity, negative = inhibition, usual class: inhibitors | actives 4.3% (n = 120,000) | AID 1347417; active means well fitted inhibition curve with a large enough effect;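 further: plate controls were DMSO vehicle for no effect and reference drug for full effect; nearly all actives have a fitted effect of over 65% in size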
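Infected erythrocytes (Dd2, 0.3% parasitemia, 2.5% hematocrit final) are added to compound in RPMI-1640/Albumax II medium, grown 72 h at 37C in low oxygen, then lysed with saponin/Triton-X containing SYBR Green and read by fluorescence.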
Active calls of the source: *; i = inactive; ! = not confirmed by another sample; [ ] = dose if it differs, or a comment. Potency means the concentration at half of the fitted maximal effect.

SMILES	Pf Dd2 inh
CCN1c2cc(C(=O)NCc3ccc(C)cc3)ccc2C(=O)N2CCCCCC21 (stereo not given)	-9.0%
Cc1cc(C(=O)N2CCCC(c3nn(C)c(=O)n3-c3ccccc3)C2)no1 (stereo not given)	-6.8%
Cc1ccccc1Nc1c(-c2c(F)cccc2Cl)nc2ccc(Br)cn12	10µM*
CCOC(=O)c1c(S(=O)(=O)N2CCCC(C(=O)Nc3cc(C)ccc3OC)C2)c(C)n(C)c1C (stereo not given)	29.4%
CCOCCN1C(=O)COC[C@@H]1[C@H](O)c1ccc(NC(=O)COc2ccccc2)cc1	-25.5%[44.1 µM]
CCC1Oc2ccc(NC(=O)CC(C)(C)C)cc2CN(Cc2ccccc2F)C1=O (stereo not given)	-2.3%
Cc1nnnn1CCC(=O)NCC1CCN(c2cnn(C)c(=O)c2)C1 (stereo not given)	22.0%
COCCNC(=O)[C@H]1C[C@H](Oc2cccnc2)CN1C(=O)Nc1ccc(OC)cc1	10.1%
CN(C1CCc2nn(C)c(=O)n2CC1)S(=O)(=O)c1cccc(C#N)c1 (stereo not given)	17.2%
COc1ccc(CSc2nc3ccncc3n2CC(=O)Nc2ccc(C)c(F)c2)cc1	i
COc1ccccc1NC(=O)Nc1ccc2n(c1=O)C[C@H]1C[C@@H]2CN(C2CCOCC2)C1	i
COC(=O)c1ccccc1NC(=O)c1cc2c(-c3ccc(OC)c(OC)c3)nn(C)c2s1	13.6%
Cc1ccc(N2CCC(NC(=O)c3ccc(Br)cc3)C2=O)cc1 (stereo not given)	22.5%
Fc1ccc(CN2CCOC[C@H](Oc3ccccc3)C2)cc1	12.6µM*
Cc1ccc(NC(=O)C(=O)NCC(c2cccnc2)N2CCN(Cc3ccccc3)CC2)cc1F (stereo not given)	8.91µM*
COc1ccc(NC(=O)Cn2cc(S(=O)(=O)c3ccc(C)cc3)c(=O)c3ccccc32)cc1OC	-14.8%
Cc1cccc(-c2ccc3c(c2)C(=O)N2CC[C@H](N)[C@H]2C(=O)N3)c1C	-7.7%[44.1 µM]
CCCS(=O)(=O)N1CCCC(Cc2noc(-c3ccncc3)n2)C1 (stereo not given)	i
COC(=O)c1sc(-c2ccccc2)cc1NC(=O)Nc1ccccc1Cl	11.2µM*
CCOC(=O)N1CCC(NC(=O)c2ccc3c(c2)N(Cc2cccc(C)c2)C(=O)c2ccccc2S3(=O)=O)CC1	11.2µM*
Cc1ccccc1CSc1cn(CC(=O)N2CCCCCC2)c2ccccc12	-25.7%
COc1ccc(NC(=O)c2sc3nc4c(cc3c2N)CN(Cc2ccccc2)CC4)cc1	i
CCOC(=O)c1c(C)oc2nc(C)nc(NCC3CCN(Cc4cc(C)ccc4C)CC3)c12	-3.2%
CCC(=O)N1CCc2cc(Br)cc(S(=O)(=O)CCC(=O)Nc3ccc(C)c(F)c3)c21	5.01µM*
Cc1ccc(CNC(=O)C2(Cc3ccccc3)CCCCC(=O)N2)cc1 (stereo not given)	-19.2%
SMILES	Pf Dd2 inh
COc1ccc(CN2C(=O)[C@@H]3C[C@@H](O)CN3C3(CN(C4CCCC4)C3)C2=O)cc1	-7.4%[44.1 µM]
CCN1C(=O)CCC2(C(=O)N3CCN(Cc4ccc5c(c4)OCO5)CC3)CCCC=C12 (stereo not given)	i
CCCN(CC1CCOC1)C(=O)Nc1cccc(C)c1C (stereo not given)	10.2%[5.79 µM]
COCCCN1CCc2c(n(Cc3ccccc3)n(-c3ccccc3)c2=O)C1	11.2µM*
Cc1cc(C(=O)N(CCC(=O)NCc2ccccc2)CCC(C)C)c(C)o1	-14.8%
CN(CCn1ccnc1-c1ccc(CO)o1)S(C)(=O)=O	3.7%
O=C1CCN(S(=O)(=O)c2ccccc2)CCCN(C(=O)CC2CCCCC2)CCN1	-24.5%
Cc1ccc(C(C)CCN2CCC(N3CCC(C(=O)NC4CC4)CC3)CC2)o1 (stereo not given)	-13.0%
O=C(C1CCCCC1)N1CC[C@H]2COC(=O)N2c2cc(F)ccc2C1	2.8%[44.1 µM]
Cc1nc(N2CCCC2)ncc1C(=O)Nc1ccc(OC(F)(F)F)cc1	i
CC(C)(O)C#Cc1ccc(CN2CCCC(CCC(=O)Nc3ccccc3F)C2)s1 (stereo not given)	-6.7%
COc1ccc(C(CNC(=O)Cc2ccc(Cl)cc2)N2CCOCC2)cc1 (stereo not given)	i
Cc1noc(C)c1CC(=O)N1CCCC(c2noc(COc3ccccc3)n2)C1 (stereo not given)	-10.2%
COc1ccc(NC(=O)[C@@H]2C[C@@H](c3ccc(F)cc3)N(Cc3ccccc3)C2)cc1OC	10µM*
CN(C)S(=O)(=O)N1CCC2(CCCN(Cc3ccc(F)c(F)c3)C2=O)C1 (stereo not given)	-10.5%
CCOc1ccccc1CN1CCC2(CCN(C(=O)Nc3ccccc3)CC2)Oc2ccccc21	7.08µM*
Cn1nccc1CN1CCC2(CC1)Cc1ccccc1NC2=O	-23.7%[44.1 µM]
O=C(NCc1ccnc2[nH]ccc12)c1cc(F)ccc1Br	-5.1%
CCCn1cc(CNC(=O)c2cc3c(s2)CCC(C)C3)cn1 (stereo not given)	-23.9%
CS(=O)(=O)N1CCC(C2CCN(Cc3ccncc3)C2)CC1 (stereo not given)	-2.0%
Cc1ccc(-n2c(=O)c3cccnc3n2CC(=O)Nc2cc(Cl)ccc2C)cc1	9.1%
COc1ccc(NC(=O)CCc2ccc3c(c2)CN(C(=O)NC(C)C)CCO3)cn1	-21.4%
CCOC(=O)N1CCc2c(sc3c2c(=O)n(-c2ccc(CC)cc2)c(=O)n3CC(=O)c2ccc(F)cc2)C1	7.94µM*
O=C(C1CC1)N1CCC2(CC1)NCCc1c2[nH]c2ccccc12	-13.6%

Assay outcomes from PubChem.
